# Laboratory results taken from ChEMBL document CHEMBL1201862, “PubChem BioAssay data set” (2004).
# Out of some 400,000 compounds screened, about 2,100 (0.53%) were called active. Inconclusive results (about 14%) are left out. This is one part of a sample in which actives are shown more often than they occur. No rule for the calls is given here.
# Target: Ataxin-2 (Homo sapiens) (UniProt Q99700)
# Assay: qHTS for Inhibitors of ATXN expression.
# Assay type: functional
# Sequence of Ataxin-2 (Homo sapiens) (Q99700 whole entry): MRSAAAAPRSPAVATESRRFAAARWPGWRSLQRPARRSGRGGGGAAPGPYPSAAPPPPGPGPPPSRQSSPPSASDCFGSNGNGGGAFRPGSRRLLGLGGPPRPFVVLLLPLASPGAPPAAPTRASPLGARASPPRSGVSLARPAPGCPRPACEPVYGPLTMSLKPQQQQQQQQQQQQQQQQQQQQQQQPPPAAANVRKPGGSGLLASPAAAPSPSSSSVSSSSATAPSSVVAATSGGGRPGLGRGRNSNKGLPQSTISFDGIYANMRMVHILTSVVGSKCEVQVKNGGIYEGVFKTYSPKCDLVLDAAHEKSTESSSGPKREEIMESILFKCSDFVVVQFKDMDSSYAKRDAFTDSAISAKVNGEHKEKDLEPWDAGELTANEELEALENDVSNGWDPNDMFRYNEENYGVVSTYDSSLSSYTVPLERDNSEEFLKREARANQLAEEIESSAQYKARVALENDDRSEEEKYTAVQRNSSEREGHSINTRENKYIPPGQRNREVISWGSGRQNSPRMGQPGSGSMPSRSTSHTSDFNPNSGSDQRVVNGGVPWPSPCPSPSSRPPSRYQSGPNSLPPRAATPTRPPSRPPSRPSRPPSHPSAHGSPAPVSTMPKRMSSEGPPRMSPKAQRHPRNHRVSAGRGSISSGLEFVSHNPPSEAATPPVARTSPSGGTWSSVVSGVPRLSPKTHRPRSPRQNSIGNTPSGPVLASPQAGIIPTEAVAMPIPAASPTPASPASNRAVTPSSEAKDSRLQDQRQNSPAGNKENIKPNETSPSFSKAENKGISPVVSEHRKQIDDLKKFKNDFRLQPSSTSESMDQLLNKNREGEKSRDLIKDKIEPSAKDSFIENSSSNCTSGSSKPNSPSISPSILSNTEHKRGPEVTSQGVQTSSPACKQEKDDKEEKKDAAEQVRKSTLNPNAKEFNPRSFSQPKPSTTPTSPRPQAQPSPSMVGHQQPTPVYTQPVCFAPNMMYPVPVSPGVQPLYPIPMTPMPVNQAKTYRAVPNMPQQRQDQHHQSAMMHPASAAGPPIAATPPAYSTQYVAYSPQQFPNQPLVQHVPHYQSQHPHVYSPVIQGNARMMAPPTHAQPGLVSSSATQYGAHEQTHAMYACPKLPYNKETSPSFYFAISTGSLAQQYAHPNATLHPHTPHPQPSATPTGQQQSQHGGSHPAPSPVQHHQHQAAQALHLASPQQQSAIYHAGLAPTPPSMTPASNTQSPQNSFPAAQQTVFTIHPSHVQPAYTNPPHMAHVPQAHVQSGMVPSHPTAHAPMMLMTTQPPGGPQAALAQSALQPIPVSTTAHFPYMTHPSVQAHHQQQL
row,SMILES,Potency
1,Cc1c(OC(C)C(=O)NCCN2CCOCC2)ccc2c3c(c(=O)oc12)CCC3 (stereo unspecified),inactive
2,COc1ccc(-c2c(NC(=O)c3ccco3)n(-c3ccc(C)cc3)nc(C)c2=O)cc1,inactive
3,Cn1cc(C(=O)N2CCN(c3cccc(C(F)(F)F)c3)CC2)c2c3ccccc3n(C)c2c1=O,31.6 µM (active)
4,COCC(C)n1c(SCc2cc(=O)n3cc(C)ccc3n2)nc2ccccc2c1=O (stereo unspecified),inactive
5,Cc1ccccc1Nc1c(-c2ccc(N3CCOCC3)cc2)nc2cccc(C)n12,22.4 µM (active)
6,CC(=O)Nc1ccc(NC(=O)CC2CCCC2)cc1,inactive
7,COCCN(Cc1ccccc1)C(=O)c1cccc(S(=O)(=O)N2CCCc3ccccc32)c1,inactive
8,Cc1cccn2c(=O)c3cc(C(=O)NCCCN4CCCC4=O)n(C)c3nc12,inactive
9,CSCCC1NC(=O)N(CC(=O)Nc2ccc(Br)cc2Br)C1=O (stereo unspecified),inactive
10,Cc1ccc(S(=O)(=O)N2CCCC(CCC(=O)NCc3ccccc3F)C2)s1 (stereo unspecified),inactive
11,N#Cc1ccccc1CSc1nc2ccsc2c(=O)n1Cc1ccccn1,inactive
12,C#CCOCCOCCOCCNc1nc(N2CCN(C(=O)CCCCCCCCCCNC(=O)[C@H](CCCCN)n3cc(C)nn3)CC2)nc(N2CCN(C(=O)CCCCCCCCCCNC(=O)[C@H](CO)n3cc(CCCSC)nn3)CC2)n1,31.6 µM (active)
13,COCCCNC(=O)c1c(N)n(-c2cccc(S(N)(=O)=O)c2)c2nc3ccccc3nc12,inactive
14,O=C(Nc1cccc(NC(=O)c2cccc([N+](=O)[O-])c2)n1)c1cccc([N+](=O)[O-])c1,inactive
15,CCOC(=O)c1cc2c(=O)n3ccccc3nc2n(Cc2ccco2)/c1=N\C(=O)c1ccc(C)c(C)c1,inactive
16,Brc1cccc(OCCN2CCc3ccccc3C2)c1,inactive
17,COc1cc(/C=C/C(=O)OCC(=O)N2CCC(Cc3ccccc3)CC2)ccc1O,inactive
18,CC(C)CN(CC(C)C)C(S)=Nc1ccc(Cl)cc1,inactive
19,c1ccc(CCNc2ccnc3cc4ccccc4cc23)cc1,inactive
20,COc1cccc(NC(=O)CSc2nc3ccc(NC(=O)c4ccco4)cc3s2)c1,35.5 µM (active)
21,CC(C)C[C@H]1CN=C(Nc2ccccc2)N1CCCC1CCCCC1,22.4 µM (active)
22,O=C(Nc1ccc(F)cc1)c1nc(S(=O)(=O)Cc2ccccc2)ncc1Cl,25.1 µM (active)

row,SMILES,Potency
1,CC(=O)c1sc2nc(C)c3c(c2c1N)CCCC3,inactive
2,Cc1c(C)c(C)c(C(=O)C2CCN(c3ccc([N+](=O)[O-])cn3)CC2)c(C)c1C,inactive
3,COc1ccc(-c2nc3ccc(C)cn3c2CC(C)(C)C)cc1OC,12.6 µM (active)
4,CC(C)(C)c1ccc(SCCc2cccnc2)cc1,inactive
5,N=c1c(C(=O)NC2CCCC2)cc2c(=O)n3ccccc3nc2n1C1CCCCC1,inactive
6,CCc1ccc(/C(C)=N/NC(=O)c2ccc(-n3cnnn3)cc2)cc1,inactive
7,c1ccc(C(c2cccs2)c2c[nH]c3ccccc23)cc1 (stereo unspecified),39.8 µM (active)
8,COc1ccc(OCCCC(=O)ON=C(N)c2ccccc2C)cc1,inactive
9,COCCN(C(=O)CCl)C(C(=O)NC1CCCCC1)c1ccccc1C (stereo unspecified),25.1 µM (active)
10,CCC(=O)Nc1sc2c(c1C(N)=O)CCN(Cc1ccccc1)C2,inactive
11,OC(CN1CCOCC1)(c1ccccc1)c1ccccn1 (stereo unspecified),inactive
12,O=C(Nc1ccc(Cl)cc1)/C(=C/c1cccc(O)c1)c1nc2ccccc2s1,12.6 µM (active)
13,O=C(COC(=O)c1c2c(nc3ccccc13)/C(=C/c1ccco1)CC2)NC1CCCC1,inactive
14,CCN(CC)c1cc(C)c2cc(NC(=O)/C=C/c3ccccc3Cl)ccc2n1,28.2 µM (active)
15,CS(=O)(=O)c1ccc(C(=O)OCc2nnc(-c3ccc(Cl)cc3)o2)cc1[N+](=O)[O-],28.2 µM (active)
16,Cc1csc(N=Nc2ccc(N(C)C)cc2)[n+]1[O-],14.1 µM (active)
17,Cc1ccc(Cl)c(NC(=O)CSc2nnc(O)n2C2CC2)c1Cl,inactive
18,CCn1c(=N)c(C(=O)NC)cc2c(=O)n3cccc(C)c3nc21,inactive
19,CCc1cc2c(CN3CCN(Cc4ccccc4)CC3)cc(=O)oc2cc1O,inactive
20,O=C(O)c1cccc(NC(=O)c2cc3cc(Br)cc(Br)c3oc2=O)c1,inactive
21,CCOc1ccc(S(=O)(=O)[N-]c2nc3ccccc3nc2-[n+]2ccc(NC(=O)c3cccs3)cc2)cc1,inactive
22,Oc1cc(-c2nc3ccccc3s2)cc2c1OCCN(Cc1cccn1-c1ccccn1)C2,31.6 µM (active)

row,SMILES,Potency
1,CN1CCCC(OC(=O)c2cc(Cl)cc(Cl)c2)C1 (stereo unspecified),inactive
2,O=C(CN1C(=O)NC(Cc2c[nH]c3ccccc23)C1=O)Nc1cccc(S(=O)(=O)N2CCCC2)c1 (stereo unspecified),inactive
3,Cc1cc(NN)nc(NS(=O)(=O)c2ccc(Cl)cc2)n1,inactive
4,O=C(O)c1ccc2c(c1)C(=O)N(c1ccc(/C=C/C(=O)c3ccccc3)cc1)C2=O,inactive
5,Cc1ccc(CN2C(=O)C(C)Oc3ccccc32)cc1 (stereo unspecified),inactive
6,CCOC(=O)c1cc(C#N)c(Nc2ccccc2OC)nc1C(F)(F)F,inactive
7,Cc1ccc(C2(c3ccc(C)cc3)CC2C(=O)Nc2ccc([N+](=O)[O-])cc2O)cc1 (stereo unspecified),20 µM (active)
8,COc1ccc(OC)c(C2c3c(-c4ccc(Br)cc4)n[nH]c3C(=O)N2c2ccc(Cl)cc2)c1 (stereo unspecified),39.8 µM (active)
9,Oc1nccc(SCc2ccc(Cl)cc2Cl)n1,inactive
10,C[C@H]1C(c2ccc(F)cc2)=NN(c2ccccc2)[C@@H]1CO,inactive
11,COCCCNC(=O)c1ccc2c3c(onc13)-c1ccccc1C2=O,29.9 µM (active)
12,CCc1ccc(/C=C2\Oc3c(ccc(O)c3CN3CCN(CCO)CC3)C2=O)cc1,inactive
13,C=CC[C@@H](CC(=O)NCCO)C(=O)N[C@H](COC(=O)[C@@H](CC=C)Cc1ccc(F)cc1)Cc1c[nH]c2ccccc12,35.5 µM (active)
14,CCCCC(=O)Nc1nn(CC)c2nc3c(C)cccc3cc12,inactive
15,CCCCn1c(=O)[nH]c2nc3cc(NC(C)=O)ccc3nc2c1=O,inactive
16,CCCCCC(=O)N1C[C@H](n2cc(COC(=O)c3ccccc3)nn2)[C@@H](O)C[C@@H]1c1ccc(Cl)cc1,39.8 µM (active)
17,CCSc1ccc(-c2nn(-c3ccccc3)cc2/C=C(/C#N)C(=O)NC)cc1,inactive
18,Cn1ccnc1C(=O)C1CCCN(Cc2c[nH]nc2-c2ccc(-c3ccccc3)cc2)C1 (stereo unspecified),inactive
19,NC(Cc1ccc(F)cc1)c1csc(Nc2ccc(C(=O)c3ccccc3)cc2)n1 (stereo unspecified),39.8 µM (active)
20,COc1ccc(NC(=O)CN2CCN(c3ccccc3)CC2)cc1,inactive
21,O=C(NCc1ccccc1Cl)C1CCN(S(=O)(=O)c2ccc(-n3cnnn3)cc2)CC1,inactive
22,Cc1ccc2sc(-c3ccc(NC(=O)/C=C\C(=O)O)cc3)nc2c1,inactive

row,SMILES,Potency
1,COc1cc(CNCCCN2CCOCC2)cc(Br)c1OCc1ccc(Cl)cc1,33.6 µM (active)
2,CCc1cc(=O)oc2c(C)c(O)c(CN(C)C)cc12,inactive
3,COc1ccc(NC(=O)c2ccc(NC(=O)CCS(=O)(=O)c3cccs3)cc2)cc1Cl,39.8 µM (active)
4,Cc1nccc2cc3[nH]c4ccccc4c3cc12,inactive
5,CCCN(C(=O)CCl)C1=CCCCC1,5.97 µM (active)
6,Cc1cc2c(NC(=O)CC(C)(C)CC(=O)O)cccc2nn1,inactive
7,NS(=O)(=O)c1ccc2nc(NC(=O)c3ccc(Br)o3)sc2c1,inactive
8,CCCc1nc2c(C)cc(Br)cn2c1Cc1ccc(C)cc1,20 µM (active)
9,COc1ccc(N2CCN(c3cc(C)c4cccc(C)c4n3)CC2)cc1,inactive
10,O=C(NCCc1ccc(F)cc1)c1cccc2c1C(=O)c1ccc(N3CCC(Cc4ccccc4)CC3)cc1S2(=O)=O,inactive
11,CC1=CC2=NC(=O)/C(=C/c3coc4ccc(Cl)cc4c3=O)C(=N)N2O1,inactive
12,COc1ccc(C2=CC(c3ccc(OC)c(OC)c3)n3nnnc3N2)c(OC)c1 (stereo unspecified),inactive
13,Clc1ccc(N2N=C(c3cccs3)CC2c2ccco2)cc1 (stereo unspecified),inactive
14,CCSc1nnc(NC(=O)c2ccc3ccccc3n2)s1,35.5 µM (active)
15,CCc1nnc(NS(=O)(=O)c2ccc(N/C=C\C(=O)c3cccc(OC)c3)cc2)s1,inactive
16,CCOc1ccc(CCNC(=O)C2CC(=O)N(Cc3ccc(OC)cc3)C2)cc1OCC (stereo unspecified),inactive
17,O=C1CCN2C=Nc3cccc4ccc1c2c34,inactive
18,FC(F)(F)c1cc(CCN2CCNC[C@@H]2Cc2ccccc2)cc(C(F)(F)F)c1,25.1 µM (active)
19,CCN(c1ccc(OCC(=O)OCC(=O)Nc2ccc(F)c(F)c2F)cc1)S(=O)(=O)c1ccccc1,inactive
20,COc1ccccc1-c1cc(C(F)(F)F)nc(S(=O)(=O)CCCC(=O)Nc2cc(C)on2)n1,14.1 µM (active)
21,Cc1nc(-c2ccc(S(=O)(=O)Oc3ccc(Cl)cc3Cl)s2)cs1,inactive
22,O=C1C=C(N(CCO)Cc2ccccc2)c2ccccc2C1=O,29.9 µM (active)

row,SMILES,Potency
1,Cc1c(Cl)cccc1NC(=O)CNC(=O)CCS(=O)(=O)c1ccc(F)cc1,inactive
2,CN(C)c1ccc(/C=C/c2ccc3c4ccccc4ccc3[n+]2-c2ccccc2)cc1,11.9 µM (active)
3,O=C(c1cccn2c(=O)c3cc(Cl)ccc3nc12)N1CCOCC1,inactive
4,CCCN(CC(=O)Nc1ccc(F)c(F)c1F)C(=O)CN1C(=O)NC2(CCCCC2)C1=O,inactive
5,CCCC(=O)OCCNc1cc(Sc2nccn2C)c2nonc2c1[N+](=O)[O-],39.8 µM (active)
6,COc1ccc(/C=N/n2c(S)nnc2COc2ccccc2)cc1OC,inactive
7,O=C(NCCO)c1cc2cc(Cl)cc(Cl)c2oc1=O,inactive
8,Cc1ccc2cccc(OCC(=O)Nc3ccc4c(c3)OCO4)c2n1,inactive
9,CC(C)(C)CC(C)(C)NC1=Nc2cc(Cl)c(Cl)cc2NC12C[C@H]1CCC(=O)N3CC[C@@H](C2)[C@@H]13 (stereo partly specified),31.6 µM (active)
10,Cc1ccc(C)c(N2CCN(C(=O)CCC(=O)Nc3ccc4nc(N5CCCCC5)cc(C)c4c3)CC2)c1,inactive
11,O=C(Nc1ccc2c(c1)OCCO2)c1cccnc1Oc1ccc(Cl)cc1,inactive
12,CCOc1ccc(N2C(=O)c3[nH]nc(-c4cccs4)c3C2c2cccc(F)c2)cc1 (stereo unspecified),39.8 µM (active)
13,O=C(COC(=O)c1cccnc1)NC1CCCc2ccccc21 (stereo unspecified),inactive
14,Cc1c(C)c2cc(Cl)c(O)c(CN(C)C)c2oc1=O,inactive
15,CC(C)c1ccc(CNc2nc(NCC3CC3)nc3ccsc23)cc1,28.2 µM (active)
16,COc1ccc(OCC(O)CNC(=O)c2c(-c3ccccc3)noc2C)cc1 (stereo unspecified),inactive
17,O=c1c2cc(N3CCOCC3)ccc2[nH]c(=S)n1CCc1ccccc1,inactive
18,CC1CCN(C(=O)c2cc(Cl)ccc2NC(=O)c2ccco2)CC1,inactive
